Results on 13 molecules are retold here after PubChem BioAssay.

Active and inactive are the calls of the source.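 The calls were made as follows, unless noted: active = fluorescence slope after compound addition differing from the mean of all screened samples at 99.7% confidence, in either direction; inactive = the rest.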

Experiment [1] is described as follows: inhibitors of TNFa-induced NFkB p65 translocation, primary screen, imaging, HUVEC, MLSMR starter and 10KST1 sets (AID 438;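 active = inhibition above 20% together with a positive visual image hit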;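 also: compound added about 3h40 before a 20 min TNFalpha stimulation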;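 as to inhibition: signal is the nuclear over cytoplasmic p65 intensity ratio per well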). The note with it: HUVEC TNFa-induced p65 nuclear translocation; cell count: measured here: nuclei count (cytotoxicity indicator), at 2.08 µM; inhibition: at 2 µM, stronger effect = higher value, 0% TNFa-plus-vehicle, 100% no-TNFa wells.
Experiment [2] is described as follows: inhibitors of mutant huntingtin aggregation, primary screen, imaging, exon1htt(103Q)mCFP cells, high-content imaging (AID 483;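 active = visual image review flags a hit and inhibition of aggregation exceeds 20%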;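 also: compound exposure lasted 3 days before fixation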;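 as to nuclei count: percent of the per-plate median nuclei count of sample wells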). The conditions noted are these: exon1htt(103Q)mCFP cell line, aggregate imaging, at 2 µM; inhibition of aggregation: stronger effect = higher value; nuclei count: measured here: cell count, toxicity.
Experiment [3] can be described thus: inhibitors of E-selectin induction by TNFa, primary screen, imaging, HUVEC, immunofluorescence, MLSMR starter and 10KST1 sets (AID 487;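 active = visually confirmed hit in the image check and inhibition above 20%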;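 as to inhibition: signal is fraction of cell area covered by stained E-selectin grains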;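 as to nuclei count: 100% = median nuclei count of all wells on the same plate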). The conditions noted are these: HUVEC TNFalpha-induced E-selectin immunofluorescence imaging, at 2 µM; inhibition: stronger effect = higher value; nuclei count: measured here: cell number, toxicity.
Experiment [4] deals with Voltage-gated potassium channel subunit beta-2 (Rattus norvegicus) (UniProt P62483). Kind of experiment: KvBeta enzyme negative modulators, primary screen, biochemical, NADPH fluorescence (AID 622;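 active = fluorescence slope higher than the sample average by over 3 SD, cut at about -0.22 in these data, passing the limit was not always enough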;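 also: slope of raw intensity against log time taken from 70 to 1610 s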). The conditions noted are these: recombinant KvBeta, 4-cyanobenzaldehyde reduction, at 10 µM, stronger effect = higher value.
Experiment [5] shares this target. Kind of experiment: KvBeta positive modulators, primary screen, biochemical, NADPH fluorescence (AID 623;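 active = NADPH fluorescence slope more negative than the mean of all samples by about 3 SD, 99.7% confidence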;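 also: fluorescence intensity change per second fitted from 20 to 320 s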). The note with it: Recombinant KvBeta, NADPH fluorescence decrease slope, 10 min; at 10 µM; stronger effect = lower value.
Experiment [6] has as its target Alpha-2C adrenergic receptor (Homo sapiens) (UniProt P18825). Description: modulators of alpha2C/GIRK thallium flux, primary screen, cell-based, HEK293 alpha2C/GIRK1/2 (AID 624).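 Also: slope of fluorescence ratio to pre-addition baseline per second over 15 to 24 s.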 The note with it: thallium flux BTC fluorescence, at 10 µM, actives lie on both sides.
A short description of experiment [7]: inhibitors of Sendai virus-induced IRF3 signaling, primary screen, TLR/RLR signaling modifier project, cell-based, Sendai virus stimulus, luciferase, 10K MLSCN set (AID 602276;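 active = inhibition at or above 50% at 10 µM; inactive = inhibition below 50%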;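 also: firefly luciferase from ISG56 promoter only with Renilla not read in this screen; 0% = Sendai virus plus DMSO and 100% = medium plus DMSO without virus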). The note with it: HEK293 RL24 IRF3 luciferase reporter, at 10 µM, stronger effect = higher value.
Experiment [8] is described as follows: inhibitors of poly I:C-induced TLR3 signaling, primary screen, cell-based, poly I:C stimulus, luciferase, 10K MLSCN set (AID 602277;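 active = inhibition of the reporter signal at or above 50%; inactive = inhibition below 50%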). The note with it: HEK293-TLR3 RL24 IRF3 luciferase reporter, at 10 µM, stronger effect = higher value.

Chain of Voltage-gated potassium channel subunit beta-2 (Rattus norvegicus) (P62483 whole entry, looked up): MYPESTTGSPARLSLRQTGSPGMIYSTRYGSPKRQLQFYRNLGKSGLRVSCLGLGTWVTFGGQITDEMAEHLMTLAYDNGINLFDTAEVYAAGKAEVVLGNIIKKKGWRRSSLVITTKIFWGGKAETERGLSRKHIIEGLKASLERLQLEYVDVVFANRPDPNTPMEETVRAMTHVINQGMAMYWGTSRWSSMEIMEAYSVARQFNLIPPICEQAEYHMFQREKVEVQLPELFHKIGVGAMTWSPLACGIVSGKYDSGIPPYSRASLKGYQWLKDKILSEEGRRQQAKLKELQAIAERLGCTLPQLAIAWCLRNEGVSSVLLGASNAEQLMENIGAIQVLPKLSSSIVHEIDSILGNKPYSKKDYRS
Chain of Alpha-2C adrenergic receptor (Homo sapiens) (P18825 whole entry, looked up): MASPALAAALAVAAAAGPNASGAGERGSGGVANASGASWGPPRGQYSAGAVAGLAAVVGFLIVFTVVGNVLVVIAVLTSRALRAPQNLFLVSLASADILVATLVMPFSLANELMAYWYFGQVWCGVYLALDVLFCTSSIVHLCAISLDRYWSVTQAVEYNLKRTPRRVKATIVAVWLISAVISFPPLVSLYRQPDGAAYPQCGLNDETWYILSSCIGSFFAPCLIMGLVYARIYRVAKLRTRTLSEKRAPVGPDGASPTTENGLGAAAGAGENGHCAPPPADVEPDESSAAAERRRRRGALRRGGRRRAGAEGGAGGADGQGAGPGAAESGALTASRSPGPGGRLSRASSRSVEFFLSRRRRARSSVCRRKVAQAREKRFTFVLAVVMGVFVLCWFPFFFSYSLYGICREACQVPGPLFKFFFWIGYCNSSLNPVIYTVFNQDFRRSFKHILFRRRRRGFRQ

For the molecule `Cc1cc2c(c(=O)n1C)C(Cc1ccccc1)C(C#N)=C(N)O2` (stereo not drawn), the cell count in experiment [1] is 620. Moreover, the inhibition in experiment [1] was -20.7% (inactive); in experiment [3] it was -61.8% (inactive); in experiment [7], 9.72% (inactive); in experiment [8], 14.5% (inactive). For the same molecule, the inhibition of aggregation in experiment [2] was 24.9% (inactive). For the same molecule, the nuclei count in experiment [2] came to 99.1%; in experiment [3], 117%. Moreover, the fluorescence slope in experiment [4] is -0.322 (inactive). Besides, the NADPH fluorescence slope in experiment [5] is -3.8e-05 (inactive). Moreover, in experiment [6], the slope was 0.00445 (inactive).

For the molecule `CCn1cc(C(=O)NCCC2=CCCCC2)c(=O)c2cc(S(=O)(=O)N(C)C)ccc21`, the cell count in experiment [1] was found to be 458. Moreover, the inhibition in experiment [1] was -6.1% (inactive); in experiment [3], -45.7% (inactive); in experiment [7] it was 3.13% (inactive); in experiment [8], 17.6% (inactive). For the same molecule, the inhibition of aggregation in experiment [2] was 38.5% (active). Moreover, the nuclei count in experiment [2] was determined as 79%; in experiment [3], 93.2%. Besides, in experiment [4], the fluorescence slope was -0.563 (inactive). Moreover, the NADPH fluorescence slope in experiment [5] is -4.1e-05 (inactive). For the same molecule, the slope in experiment [6] was 0.00705 (inactive).

Take `CCOC(=O)N1CCN(Cc2nc3c(c(=O)[nH]c(=O)n3C)n2Cc2cc(C)ccc2C)CC1`: the cell count in experiment [1] was determined as 693. Besides, the inhibition in experiment [1] is -2.2% (inactive); in experiment [3], -103% (inactive); in experiment [7], 19.2% (inactive); in experiment [8], 27.4% (inactive). In experiment [2], the inhibition of aggregation was -78% (inactive). In addition, the values for the nuclei count in experiment [2] and in experiment [3] were 115% and 119%, respectively. Moreover, the fluorescence slope in experiment [4] is -0.505 (inactive). For the same molecule, the NADPH fluorescence slope in experiment [5] was -5.3e-05 (inactive). Besides, the slope in experiment [6] was 0.00433 (inactive).

Take `CCOC(=O)Cn1c(N2CCOCC2)nc2c1c(=O)[nH]c(=O)n2C`: the cell count in experiment [1] is 673. Also, the inhibition is -8.7% (inactive) in experiment [1], -0.1% (inactive) in experiment [3], 9.13% (inactive) in experiment [7] and 21.5% (inactive) in experiment [8]. The inhibition of aggregation in experiment [2] is -18.2% (inactive). Also, the nuclei count was 118% in experiment [2] and 107% in experiment [3]. In addition, in experiment [4], the fluorescence slope is -0.415 (inactive). Also, the NADPH fluorescence slope in experiment [5] is -6.2e-05 (inactive). Moreover, the slope in experiment [6] was 0.00268 (inactive).

As for `Cc1csc(NC(=O)CCS(=O)(=O)c2ccc(Br)cc2)n1`, the cell count in experiment [1] amounted to 721. The inhibition in experiment [1] is 0% (inactive); in experiment [3] it was 5.7% (inactive); in experiment [7], -20.4% (inactive); in experiment [8], -7.68% (inactive). Further, in experiment [2], the inhibition of aggregation is -30.9% (inactive). Moreover, the nuclei count in experiment [2] is 91.7%; in experiment [3] it was 115%. The fluorescence slope in experiment [4] is -0.609 (inactive). Further, the NADPH fluorescence slope in experiment [5] is 1.8e-05 (inactive). In addition, the slope in experiment [6] is 0.00541 (inactive).

On to `CCCOC(=O)/C(C(N)=NCc1ccccc1)=C(\O)OCCC`, for which the cell count in experiment [1] stood at 488. For the same molecule, the inhibition is 4.4% (inactive) in experiment [1], -8.5% (inactive) in experiment [3], -11.7% (inactive) in experiment [7] and -11.9% (inactive) in experiment [8]. Also, the inhibition of aggregation in experiment [2] was -27.7% (inactive). For the same molecule, the nuclei count turned out to be 110% in experiment [2] and 127% in experiment [3]. Further, in experiment [4], the fluorescence slope was -0.406 (inactive). In addition, the NADPH fluorescence slope in experiment [5] is 0.00015 (inactive). Also, the slope in experiment [6] is 0.00562 (inactive).

As for `CCOC(=O)N1CCN(Cc2cc(=O)oc3ccc4ccccc4c23)CC1`, the cell count in experiment [1] was determined as 472. Moreover, the inhibition in experiment [1] was 16.9% (inactive); in experiment [3] it was -64% (inactive); in experiment [7] it was 16.9% (inactive); in experiment [8], 21.7% (inactive). Moreover, the inhibition of aggregation in experiment [2] was 11.2% (inactive). Also, the nuclei count in experiment [2] was found to be 93.3%; in experiment [3] it was 113%. In addition, the fluorescence slope in experiment [4] was -0.408 (inactive). The NADPH fluorescence slope in experiment [5] was 8.3e-06 (inactive). Moreover, the slope in experiment [6] was 0.0055 (inactive).

Consider `CCOC(=O)NC(=O)CSc1nnnn1-c1ccc(Cl)cc1`, for which, in experiment [1], the cell count amounted to 394. Moreover, the inhibition in experiment [1] was 10% (inactive); in experiment [3] it was -90.3% (inactive); in experiment [7], 4.73% (inactive); in experiment [8] it was 15.2% (inactive). The inhibition of aggregation in experiment [2] is 2.2% (inactive). Moreover, the nuclei count in experiment [2] is 83.5%; in experiment [3], 110%. For the same molecule, the fluorescence slope in experiment [4] was -0.297 (inactive). The NADPH fluorescence slope in experiment [5] was 4.2e-05 (inactive). Further, in experiment [6], the slope is 0.00637 (inactive).

For `O=c1cc(CSc2nnnn2-c2ccccc2)nc2scc(-c3ccccc3)n12`, the cell count in experiment [1] came to 444. The inhibition in experiment [1] was 8.1% (inactive); in experiment [3] it was -101% (inactive); in experiment [7], 1.29% (inactive); in experiment [8], 12% (inactive). Further, in experiment [2], the inhibition of aggregation was -10.9% (inactive). Besides, the nuclei count in experiment [2] worked out at 114%; in experiment [3] it was 139%. The fluorescence slope in experiment [4] was -0.415 (inactive). Moreover, the NADPH fluorescence slope in experiment [5] was -1.1e-05 (inactive). In experiment [6], the slope was 0.004 (inactive).

As to `CN(C)CCCN1C(=O)c2oc3ccc(Cl)cc3c(=O)c2C1c1cccnc1` (stereo not drawn), the cell count in experiment [1] is 611. In addition, the inhibition was -3.3% (inactive) in experiment [1], -27% (inactive) in experiment [3], 13.5% (inactive) in experiment [7] and 39% (inactive) in experiment [8]. In addition, the inhibition of aggregation in experiment [2] was -16.3% (inactive). In addition, the nuclei count in experiment [2] is 112%; in experiment [3] it was 122%. The fluorescence slope in experiment [4] is -0.546 (inactive). In addition, the NADPH fluorescence slope in experiment [5] was -5.3e-05 (inactive). The slope in experiment [6] was 0.00766 (inactive).

On to `Cc1cc(/C=N/n2cnnc2)c(C)n1-c1cccc(Cl)c1`, for which, in experiment [1], the cell count is 567. In addition, the inhibition in experiment [1] is 4.7% (inactive); in experiment [3] it was 40.1% (inactive); in experiment [7], 13.2% (inactive); in experiment [8] it was 21.5% (inactive). Also, the inhibition of aggregation in experiment [2] was 31% (inactive). Besides, the nuclei count in experiment [2] was found to be 32.1%; in experiment [3], 46%. For the same molecule, the fluorescence slope in experiment [4] is -0.364 (inactive). Besides, the NADPH fluorescence slope in experiment [5] is -3.8e-05 (inactive). Further, the slope in experiment [6] was 0.00449 (inactive).

As for `CCN(CC)C(=O)C1CCC(CNS(=O)(=O)c2cccc3cccnc23)CC1` (stereo not drawn), the cell count in experiment [1] is 787. For the same molecule, the inhibition in experiment [1] was 4.4% (inactive); in experiment [3], -26.3% (inactive); in experiment [7], 11.4% (inactive); in experiment [8], 16.8% (inactive). Also, the inhibition of aggregation in experiment [2] is -8.4% (inactive). Besides, the nuclei count is 94.4% in experiment [2] and 114% in experiment [3]. Moreover, the fluorescence slope in experiment [4] was -0.497 (inactive). In addition, in experiment [5], the NADPH fluorescence slope is -2.6e-05 (inactive). For the same molecule, the slope in experiment [6] was 0.00724 (inactive).

For the molecule `C=CCSc1nc2c(c(=O)[nH]c(=O)n2C)n1CC`, the cell count in experiment [1] amounted to 570. Further, the inhibition in experiment [1] was -3% (inactive); in experiment [3] it was -48% (inactive); in experiment [7], -5.1% (inactive); in experiment [8] it was 22.4% (inactive). Besides, the inhibition of aggregation in experiment [2] was 6.3% (inactive). Further, the nuclei count is 36.2% in experiment [2] and 96.3% in experiment [3]. For the same molecule, the fluorescence slope in experiment [4] was -0.499 (inactive). The NADPH fluorescence slope in experiment [5] was -2.4e-05 (inactive). Also, in experiment [6], the slope was 0.00669 (inactive).
